Measurements from publication PMC7862700, “An all-to-all approach to the identification of sequence-specific readers for epigenetic DNA modifications on cytosine”.

Columns and labels:
Assay in all cases: DAPPL (digital affinity profiling via proximity ligation, sequencing); 10 mM Tris-HCl pH 7.5, 50 mM NaCl, 1 mM DTT, 4% glycerol, room temperature, 30 min; GST-TFs on glutathione beads, 16-mer random dsDNA library, 0.1% formaldehyde crosslink after washing; high values mean tight binding
Details in all cases: protein: recombinant; tags: N-terminal GST; dsDNA, one strand shown
ERF = target: T1, ERF (Homo sapiens, UniProt P50548 1-548)
T1 sequence: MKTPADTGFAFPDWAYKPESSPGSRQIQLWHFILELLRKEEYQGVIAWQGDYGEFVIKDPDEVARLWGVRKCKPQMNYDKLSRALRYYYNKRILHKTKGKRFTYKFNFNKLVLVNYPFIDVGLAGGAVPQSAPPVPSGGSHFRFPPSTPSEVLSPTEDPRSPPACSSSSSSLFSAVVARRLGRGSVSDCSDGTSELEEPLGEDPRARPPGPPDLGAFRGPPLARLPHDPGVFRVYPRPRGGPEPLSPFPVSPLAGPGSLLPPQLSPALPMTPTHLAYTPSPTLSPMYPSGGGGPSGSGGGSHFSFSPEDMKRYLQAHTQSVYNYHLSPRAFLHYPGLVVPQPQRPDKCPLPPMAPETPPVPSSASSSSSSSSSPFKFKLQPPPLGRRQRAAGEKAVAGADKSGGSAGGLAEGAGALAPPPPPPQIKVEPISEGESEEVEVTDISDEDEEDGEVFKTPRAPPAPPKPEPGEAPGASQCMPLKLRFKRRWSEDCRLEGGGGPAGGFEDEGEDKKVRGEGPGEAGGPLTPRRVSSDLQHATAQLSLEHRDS
Outline: (§1)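 Each value of binding signal is a hexamer's read frequency for a factor divided by the same hexamer's frequency in the tag-only sample. Barcoded, bead-captured GST fusions of human transcription factors made in yeast were pooled with that sample and incubated with 200 nmole of a random double-stranded 16-mer DNA library in Tris/NaCl/DTT/glycerol buffer at room temperature for 30 min. Washing, 0.1% formaldehyde crosslinking, proximity ligation, PCR and Illumina NextSeq500 sequencing followed.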

ETV3L = target: T2, ETV3L (Homo sapiens, UniProt Q6ZN32 1-361)
T2 sequence: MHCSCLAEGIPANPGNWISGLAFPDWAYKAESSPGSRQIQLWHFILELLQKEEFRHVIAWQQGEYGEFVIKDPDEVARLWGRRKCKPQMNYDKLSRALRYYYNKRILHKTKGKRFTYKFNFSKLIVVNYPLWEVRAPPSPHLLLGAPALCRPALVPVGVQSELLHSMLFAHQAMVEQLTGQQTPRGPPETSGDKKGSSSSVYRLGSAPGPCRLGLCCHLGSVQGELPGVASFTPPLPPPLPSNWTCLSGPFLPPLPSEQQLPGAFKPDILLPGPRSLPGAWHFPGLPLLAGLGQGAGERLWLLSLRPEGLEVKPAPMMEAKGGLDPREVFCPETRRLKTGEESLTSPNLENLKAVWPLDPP
Outline: as §1

ETS2 = target: T3, ETS2 (Homo sapiens, UniProt P15036 1-469)
T3 sequence: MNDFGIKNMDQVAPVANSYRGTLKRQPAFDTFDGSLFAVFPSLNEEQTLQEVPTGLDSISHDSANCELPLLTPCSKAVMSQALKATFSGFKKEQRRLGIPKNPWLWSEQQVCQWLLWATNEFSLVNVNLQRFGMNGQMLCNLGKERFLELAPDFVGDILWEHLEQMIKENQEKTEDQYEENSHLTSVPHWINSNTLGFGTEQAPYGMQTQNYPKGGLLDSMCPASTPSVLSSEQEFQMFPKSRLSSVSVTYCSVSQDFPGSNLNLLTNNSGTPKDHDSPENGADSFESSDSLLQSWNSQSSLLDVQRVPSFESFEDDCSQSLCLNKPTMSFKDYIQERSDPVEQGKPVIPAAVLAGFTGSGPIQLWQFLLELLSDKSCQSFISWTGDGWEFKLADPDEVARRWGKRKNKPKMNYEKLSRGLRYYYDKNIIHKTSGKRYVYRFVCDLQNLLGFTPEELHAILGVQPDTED
Outline: as §1

SPDEF = target: T4, SPDEF (Homo sapiens, UniProt O95238 1-335)
T4 sequence: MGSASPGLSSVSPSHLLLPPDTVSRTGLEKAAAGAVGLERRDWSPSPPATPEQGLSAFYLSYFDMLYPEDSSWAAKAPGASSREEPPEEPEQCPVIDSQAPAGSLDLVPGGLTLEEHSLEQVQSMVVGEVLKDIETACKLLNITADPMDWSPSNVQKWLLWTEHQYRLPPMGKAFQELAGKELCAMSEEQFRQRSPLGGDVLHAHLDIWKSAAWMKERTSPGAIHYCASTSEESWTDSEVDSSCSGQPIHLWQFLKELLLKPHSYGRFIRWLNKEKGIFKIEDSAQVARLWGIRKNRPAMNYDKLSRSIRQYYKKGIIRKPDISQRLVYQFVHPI
Outline: as §1

ETV7 = target: T5, ETV7 (Homo sapiens, UniProt Q9Y603 1-341)
T5 sequence: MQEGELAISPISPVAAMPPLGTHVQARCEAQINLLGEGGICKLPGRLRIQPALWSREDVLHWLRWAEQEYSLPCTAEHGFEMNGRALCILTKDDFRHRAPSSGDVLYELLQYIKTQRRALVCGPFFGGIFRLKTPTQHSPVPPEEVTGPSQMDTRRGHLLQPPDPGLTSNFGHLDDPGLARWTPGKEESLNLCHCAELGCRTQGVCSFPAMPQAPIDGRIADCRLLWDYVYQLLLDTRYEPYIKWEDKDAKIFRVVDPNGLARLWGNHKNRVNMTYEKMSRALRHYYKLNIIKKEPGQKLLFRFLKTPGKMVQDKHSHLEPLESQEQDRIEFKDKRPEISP
Outline: as §1

ELF5 = target: T6, ELF5 (Homo sapiens, UniProt Q9UKW6-2 1-255)
T6 sequence: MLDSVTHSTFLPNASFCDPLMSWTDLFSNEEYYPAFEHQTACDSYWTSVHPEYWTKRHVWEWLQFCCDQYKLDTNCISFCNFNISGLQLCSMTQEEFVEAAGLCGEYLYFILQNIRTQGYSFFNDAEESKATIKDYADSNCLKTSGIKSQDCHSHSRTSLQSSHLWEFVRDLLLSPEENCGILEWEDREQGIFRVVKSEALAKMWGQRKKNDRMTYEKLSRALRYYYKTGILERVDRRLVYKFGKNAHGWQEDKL
Outline: as §1

ETV3 = target: T7, ETV3 (Homo sapiens, UniProt P41162-2 1-143)
T7 sequence: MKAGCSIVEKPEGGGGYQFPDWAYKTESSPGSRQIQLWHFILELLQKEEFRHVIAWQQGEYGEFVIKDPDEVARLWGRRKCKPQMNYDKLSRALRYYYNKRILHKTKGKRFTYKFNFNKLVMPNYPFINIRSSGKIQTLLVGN
Outline: as §1

ETV6 = ETV6 (Homo sapiens, UniProt P41212 1-452)
ETV6, sequence (P41212 whole entry): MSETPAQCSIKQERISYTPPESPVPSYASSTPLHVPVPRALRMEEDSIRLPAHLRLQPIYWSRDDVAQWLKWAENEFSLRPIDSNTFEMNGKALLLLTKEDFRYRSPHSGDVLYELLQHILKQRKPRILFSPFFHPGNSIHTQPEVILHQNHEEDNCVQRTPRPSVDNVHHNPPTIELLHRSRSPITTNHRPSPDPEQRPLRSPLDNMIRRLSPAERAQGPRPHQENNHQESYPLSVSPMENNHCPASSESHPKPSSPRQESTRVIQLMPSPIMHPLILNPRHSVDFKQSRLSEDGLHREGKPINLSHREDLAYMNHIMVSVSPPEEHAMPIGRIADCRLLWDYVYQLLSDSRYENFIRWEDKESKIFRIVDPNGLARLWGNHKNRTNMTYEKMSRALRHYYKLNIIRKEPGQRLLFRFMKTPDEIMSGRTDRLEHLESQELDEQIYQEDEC
Outline: as §1

ACTTAT
binding signal (ERF): 1.39 fold enrichment (6-mer frequency, TF over GST control) | binding signal (ETV3L): 1.34 fold enrichment (6-mer frequency, TF over GST control) | binding signal (ETS2): 1.36 fold enrichment (6-mer frequency, TF over GST control) | binding signal (SPDEF): 1.4 fold enrichment (6-mer frequency, TF over GST control) | binding signal (ETV7): 1.21 fold enrichment (6-mer frequency, TF over GST control) | binding signal (ELF5): 1.38 fold enrichment (6-mer frequency, TF over GST control) | binding signal (ETV3): 1.35 fold enrichment (6-mer frequency, TF over GST control) | binding signal (ETV6): 1.27 fold enrichment (6-mer frequency, TF over GST control)

AGTGCT
binding signal (ERF): 1.41 fold enrichment (6-mer frequency, TF over GST control) | binding signal (ETV3L): 1.32 fold enrichment (6-mer frequency, TF over GST control) | binding signal (ETS2): 1.46 fold enrichment (6-mer frequency, TF over GST control) | binding signal (SPDEF): 1.33 fold enrichment (6-mer frequency, TF over GST control) | binding signal (ETV7): 1.37 fold enrichment (6-mer frequency, TF over GST control) | binding signal (ELF5): 1.48 fold enrichment (6-mer frequency, TF over GST control) | binding signal (ETV3): 1.56 fold enrichment (6-mer frequency, TF over GST control) | binding signal (ETV6): 1.52 fold enrichment (6-mer frequency, TF over GST control)

ACTTTT
binding signal (ERF): 1.26 fold enrichment (6-mer frequency, TF over GST control) | binding signal (ETV3L): 1.25 fold enrichment (6-mer frequency, TF over GST control) | binding signal (ETS2): 1.25 fold enrichment (6-mer frequency, TF over GST control) | binding signal (SPDEF): 1.25 fold enrichment (6-mer frequency, TF over GST control) | binding signal (ETV7): 1.36 fold enrichment (6-mer frequency, TF over GST control) | binding signal (ELF5): 1.26 fold enrichment (6-mer frequency, TF over GST control) | binding signal (ETV3): 1.31 fold enrichment (6-mer frequency, TF over GST control) | binding signal (ETV6): 1.34 fold enrichment (6-mer frequency, TF over GST control)

CGTTAA
binding signal (ERF): 1.06 fold enrichment (6-mer frequency, TF over GST control) | binding signal (ETV3L): 1.18 fold enrichment (6-mer frequency, TF over GST control) | binding signal (ETS2): 1.12 fold enrichment (6-mer frequency, TF over GST control) | binding signal (SPDEF): 1.1 fold enrichment (6-mer frequency, TF over GST control) | binding signal (ETV7): 1.12 fold enrichment (6-mer frequency, TF over GST control) | binding signal (ELF5): 1.19 fold enrichment (6-mer frequency, TF over GST control) | binding signal (ETV3): 1.21 fold enrichment (6-mer frequency, TF over GST control) | binding signal (ETV6): 1.16 fold enrichment (6-mer frequency, TF over GST control)
